These results are taken from PubChem BioAssay (NCATS).

Records with an inconclusive call do not appear. Where a call stands in place of a potency, no number is given. A number with no mark means an inactive call. Active and inactive are the calls of the source. Calls come from the whole dose curve; as a rule, active = well fitted cell-killing curve with a large enough effect; inconclusive = small, poorly fitted or top-dose-only effect, or effect the other way; inactive = no such curve, though single readings can be large or run the other way.
Potency is the fitted concentration of half-maximal effect.

A short description of the experiment: Viability qHTS for spleen associated tyrosine kinase inhibitor (SYKi) naive MV4-11 cells (AID 1963823). Note: nearly all actives have a fitted effect of over 40% in size. The conditions noted are these: MV4-11 AML viability, CellTiter-Glo luminescence, 72 h; series mostly up to 45 µM. Put shortly:
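Viability of MV4-11 AML cells lacking prior SYK inhibitor exposure is scored by CellTiter-Glo luminescence following 72 hr compound incubation at 37 C, 5% CO2, seeded at 500 cells per well.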
As to `C=C1C[C@]23C[C@H]1CC[C@H]2[C@]1(C)CC[C@H](O)[C@@](C)(C(=O)O)[C@H]1[C@@H]3C(=O)O`, the Potency result is “inactive”.

`O=C1NC(=O)C(c2cn(-c3ccccc3)nc2-c2ccc(F)cc2)N1` (stereo not drawn): the Potency entry was “inactive”.

For `CCCCCOc1ccc(-c2cc(-c3ccc(C(=O)N[C@H]4C[C@@H](O)[C@@H](O)NC(=O)C5[C@@H](O)[C@@H](C)CN5C(=O)C([C@H](O)CC(N)=O)NC(=O)C([C@H](O)[C@@H](O)c5ccc(O)c(OS(=O)(=O)O)c5)NC(=O)C5C[C@@H](O)CN5C(=O)C([C@@H](C)O)NC4=O)cc3)no2)cc1` (stereo partly drawn), the Potency entry is “inactive”. Same read-out and setting: then `O=c1nc(-c2ccccn2)sc2ccccc12`, with 1840 nM (active); and `CC(C)C1(O[C@@H]2O[C@H](CO)[C@@H](O)[C@H](O)[C@H]2O)CC=C(CO)CC1` (stereo partly drawn), with “inactive”; and `O=C(O)c1cc2cccc([N+](=O)[O-])c2[nH]1`, with “inactive”. With `CC(NC(=O)[C@H](Cc1ccccc1)NC(=O)OCc1ccccc1)C(=O)CF` (stereo partly drawn), the Potency entry is “inactive”. Same read-out and setting: then `C[n+]1ccc(-c2c3nc(c(-c4cc[n+](C)cc4)c4ccc([nH]4)c(-c4cc[n+](C)cc4)c4nc(c(-c5cc[n+](C)cc5)c5ccc2[nH]5)C=C4)C=C3)cc1`, with “inactive”; and `COc1cc(C2Oc3c(OC)cc(CCCO)cc3C2CO)ccc1O` (stereo not drawn), with “inactive”; and `C=C1CCC2C(C)(COC(C)=O)CCCC2(C)C1CCC(C)CC(=O)O` (stereo not drawn), with “inactive”. `OC[C@H]1O[C@@H](OC[C@H]2O[C@@H](OCc3ccccc3)[C@H](O)[C@@H](O)[C@@H]2O)[C@H](O)[C@@H](O)[C@@H]1O`: the Potency result is “inactive”.

For `CCOC(=O)CCC(=O)O[C@H]1[C@H](O[C@@H]2[C@@H](C)[C@H](O[C@H]3C[C@@](C)(OC)[C@@H](O)[C@H](C)O3)[C@@H](C)C(=O)O[C@H](CC)[C@@](C)(O)[C@H](O)[C@@H](C)C(=O)[C@H](C)CC2(C)O)O[C@H](C)C[C@@H]1N(C)C` (stereo partly drawn), the Potency entry is “inactive”. For the compound `CC1OC(OC2C(OC(=O)[C@]34CCC(C)(C)C[C@H]3C3=CCC5[C@@]6(C)CC[C@H](OC7OC(C(=O)O)C(O)C(O)C7O)C(C)(C)C6CC[C@@]5(C)[C@]3(C)CC4O)OC(CO)C2O)C(O)C(O)C1OC1OCC(O)C(O)C1O` (stereo partly drawn), the viability (% of control) was 70.8% [at 9.25 µM].

With `C[C@@H]1O[C@@H](O[C@H]2[C@@H]3C=CO[C@@H](O[C@@H]4O[C@H](CO)[C@@H](O)[C@H](O)[C@H]4O)[C@@H]3[C@@]3(CO)O[C@@H]23)[C@H](OC(=O)/C=C/c2ccccc2)[C@H](O)[C@H]1O`, the Potency result was “inactive”. Turning to `O=C(O)C(Cc1ccccc1)NC(=O)C1CCCN1` (stereo not drawn), the Potency result is “inactive”. Still for that read-out and setting: then `CCOc1c2c(c(OCC)c3ccccc13)C(=O)N(c1ccc(CC(=O)NS(=O)(=O)c3ccccc3)cc1)C2`, with “inactive”; and `COC(=O)C(CC1(O)c2ccccc2N2C(=O)C(C)(C)N(O)C21)n1cnc2ccccc2c1=O` (stereo not drawn), with “inactive”; and `Cc1ccc2nc(NC(=O)CSc3nc4c(c(=O)n3-c3ccc(F)cc3)SCC4)sc2c1`, with “inactive”. On the same count and under the same terms, to `NC(=O)Nc1cc(-c2cccc(F)c2)sc1C(=O)NC1CCCNC1` (stereo not drawn) belongs “inactive”.

Regarding `CCC(C)C(=O)O[C@@H]1[C@@H](O)[C@@H](O[C@H]2O[C@H](CO)[C@@H](O)[C@H](O)[C@H]2O)O[C@H](CO)[C@H]1O` (stereo partly drawn), the Potency entry was “inactive”. The same measure, in the same setting: then `C=C1C(OC(C)=O)C(=O)C2C(C)(C)C(O)CCC2(C)C1CC(OC(C)=O)/C(C)=C/COC(C)=O` (stereo not drawn), with “inactive”; and `O=C(OCC1=CC(O)C2C=CO[C@@H](O[C@@H]3O[C@H](CO)[C@@H](O)[C@H](O)[C@H]3O)C12)c1ccccc1` (stereo partly drawn), with “inactive”; and `C[C@@H]1C[C@H]2OC(=O)[C@@]3(C)CCC[C@](C)(C23)[C@@]1(O)CCC1=CC(=O)OC1O` (stereo partly drawn), with “inactive”.

Turning to `COc1ccc(C[C@H](C)NC[C@@H](O)c2ccc(O)c(NC=O)c2)cc1`, the Potency entry was “inactive”. `CC1(C)CC[C@]2(C(=O)O[C@@H]3O[C@H](CO)[C@@H](O)[C@H](O)[C@H]3O)CC[C@]3(C)C(=CCC4[C@@]5(C)C[C@@H](O)[C@H](O)C(C)(C)C5CC[C@]43C)C2[C@@H]1O` (stereo partly drawn): the Potency entry is “inactive”.

Regarding `CC(C)=CCC/C(C)=C/CO[C@@H]1O[C@H](CO)[C@@H](O)[C@H](O)[C@H]1O`, the Potency entry was “inactive”. With `O=C(O)c1ccc(N2C(=O)/C(=C/c3ccc(-c4ccc([N+](=O)[O-])cc4)o3)C=C2c2ccccc2)cc1`, the Potency result is “inactive”.

Regarding `CC(=O)OC[C@]12[C@H](OC(C)=O)[C@H](OC(=O)c3ccccc3)[C@@H]3[C@@H](OC(C)=O)[C@]1(OC3(C)C)[C@H](C)C[C@H](OC(=O)c1ccccc1)[C@@H]2OC(=O)c1ccccc1`, the Potency result was “inactive”.
